Assay outcomes: PubChem BioAssay, National Center for Advancing Translational Sciences (NCATS)
JMJD2A Tudor inh = qHTS Assay for Inhibitors of JMJD2A-Tudor Domain; AlphaScreen JMJD2A-Tudor / H3K4me3 peptide binding; Potency, µM (highest dose often 114 µM), inactives show at the highest dose activity change, negative = inhibition, most hits filed as inhibitors; Lysine-specific demethylase 4A (Homo sapiens), O75164; 4.4% of 390,000 active; also: % is scaled to controls: 0 for no effect and ±100 for the full control effect; nearly all actives have a fitted effect of over 50% in size
HP1b binding inh = HTS for Inhibitors of HP1-beta Chromodomain Interactions with Methylated Histone Tails. 0.56% of 390,000 active. AlphaScreen HP1-beta / biotin-H3K9me3 peptide binding. Potency, µM (doses to about 114 µM), for inactives: at the highest dose activity change, negative = inhibition, usual class: inhibitors; also: nearly all actives have a fitted effect of over 70% in size
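AlphaScreen: HP1-beta (50 nM) preformed 30 min with biotin-H3(1-18)K9me3 peptide (50 nM) in PBS pH 7.4, 0.01% Tween-20. Compound added for 30 min at RT, then streptavidin donor/nickel chelate acceptor beads (10 ug/mL) for 30 min.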
L3MBTL1 inh = qHTS Assay for the Inhibitors of L3MBTL1; Potency, µM (doses to about 57.1 µM), for inactives: at the highest dose activity, negative = inhibition, usual class: inhibitors; AlphaScreen L3MBTL1–H3K9me1 peptide binding; 0.66% of 230,000 active; AID 485360, 2010; Lethal(3)malignant brain tumor-like protein 1 (Homo sapiens), Q9Y468; also: % is scaled to controls: 0 for no effect and ±100 for the full control effect; nearly all actives have a fitted effect of over 60% in size
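AlphaScreen proximity signal between nickel-chelate acceptor and streptavidin donor beads (final 10 ug/mL) reports binding of 50 nM L3MBTL1 to 75 nM biotin-H3 K9me1 peptide; complex incubated with compounds 30 min at room temperature; cefsulodin titration as control.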
BAZ2B block = qHTS Assay for Inhibitors of BAZ2B; Bromodomain adjacent to zinc finger domain protein 2B (Homo sapiens), Q9UIF8; AlphaScreen BAZ2B-H3K14Ac peptide displacement; Potency, µM (titrated, usually from 114 µM), for inactives: top-dose activity change, negative = inhibition, usual class: inhibitors; 4.4% of 360,000 active; AID 504333, 2011; also: % is scaled to controls: 0 for no effect and ±100 for the full control effect; nearly all actives have a fitted effect of over 60% in size
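In this displacement format the biotinylated H3(5-23) peptide acetylated at Lys14 serves as ligand at 50 nM, with BAZ2B at 50 nM in PBS pH 7.4 containing 0.01% Tween-20. Donor and acceptor beads are 10 ug/mL final.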
VDR inh = Inhibitors of the vitamin D receptor (VDR): qHTS; 0.93% of 400,000 active; VDR-SRC2-3 peptide fluorescence polarization, 2 h; Vitamin D3 receptor (Homo sapiens), P11473; AID 504847, 2011; Potency, µM, for inactives: max response, negative = inhibition, hits mostly inhibitors; also: % is scaled to controls: 0 for no effect and ±100 for the full control effect
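Inhibition of the VDR/SRC2-3 peptide interaction is quantified by fluorescence polarization. Compounds (23 nl, pintool) incubate with the reagents for 2 hours at ambient room temperature.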
PLK1 PBD block = qHTS for Inhibitors of PLK1-PDB (polo-like kinase 1 - polo-box domain): Primary Screen; Plk1 PBD binding of FITC phosphopeptide, fluorescence polarization; Potency, µM, for the others: max response, negative = inhibition, hits mostly inhibitors; 2.8% of 360,000 active; AID 720504, 2013; also: series mostly up to about 57 µM; % is scaled to controls: 0 for no effect and ±100 for the full control effect; nearly all actives have a fitted effect of over 65% in size
Target sequence (P53350 whole entry, looked up, the tested form may be a part): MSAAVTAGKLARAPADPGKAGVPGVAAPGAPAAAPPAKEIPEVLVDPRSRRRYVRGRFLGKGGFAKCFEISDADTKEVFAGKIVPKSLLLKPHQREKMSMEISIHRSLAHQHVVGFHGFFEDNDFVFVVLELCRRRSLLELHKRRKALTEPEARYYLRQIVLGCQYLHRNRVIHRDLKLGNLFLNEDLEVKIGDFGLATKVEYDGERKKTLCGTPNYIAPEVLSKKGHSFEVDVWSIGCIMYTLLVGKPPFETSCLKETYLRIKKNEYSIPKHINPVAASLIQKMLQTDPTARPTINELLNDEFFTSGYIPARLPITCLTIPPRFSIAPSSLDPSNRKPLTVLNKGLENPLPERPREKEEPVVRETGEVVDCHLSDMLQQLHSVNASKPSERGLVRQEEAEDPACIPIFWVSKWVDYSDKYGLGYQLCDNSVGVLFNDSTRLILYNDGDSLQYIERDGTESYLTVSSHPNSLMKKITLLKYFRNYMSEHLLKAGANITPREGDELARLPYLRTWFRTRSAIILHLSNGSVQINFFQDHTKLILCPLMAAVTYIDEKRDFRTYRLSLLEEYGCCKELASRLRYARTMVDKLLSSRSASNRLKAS
Numbers without * were called inactive; ? = inconclusive; · = not tested or not shown; [ ] = remark or other dose. An excerpt weighted towards active compounds, which were near 6.9% of everything screened. Calls follow the shape of the dose curve; as a rule, active = well fitted curve in the direction sought with a large enough effect; inconclusive = small, poorly fitted or top-dose-only effect, or another doubt; inactive = no such curve, though single readings can be large; an effect the other way counts as inactive or inconclusive. Potency is read from the fitted curve at half-maximal effect.

SMILES	JMJD2A Tudor inh	HP1b binding inh	L3MBTL1 inh	BAZ2B block	VDR inh	PLK1 PBD block
O=C(Nc1nnc(-c2ccncc2)o1)c1ccc2ccccc2c1	-22.1%	37.9%	·	79.4µM*	3.8%	-9.4%
O=C(COC(=O)c1cc(=O)[nH]c2ccccc12)NCCc1ccccc1	-16.6%	24.1%	2.9%	·	4.5%	-6.6%
Cc1ccc(S(=O)(=O)N2CCN(C(=O)C3CSC4(C)CCC(=O)N34)CC2)cc1C (stereo unspecified)	-11.0%	27.0%	-4.4%	8.5%	6.7%	1.0%
O=C(COC(=O)c1ccccn1)Nc1cccnc1Cl	?	-0.9%	-3.7%	79.4µM*	-17.0%	-4.8%
Cc1cc2oc(=O)c(CC(=O)O)c(C)c2c2occ(C(C)(C)C)c12	-19.7%	5.7%	·	-16.7%	-20.5%	29.9µM*
CCN(CC)c1ccc(NC(=O)c2cccc(C)c2OC)c(C)c1	39.8µM*	?	?	35.5µM*	9.2%	-0.4%
N#CC1c2ccccc2C=CN1C(=O)N(c1ccccc1)c1ccccc1 (stereo unspecified)	-9.6%	22.0%	·	·	70.8µM*	3.8%
Cn1cc(-c2csc(C(O)c3ccc(F)c(F)c3)n2)cn1 (stereo unspecified)	·	·	·	·	·	-7.6%
O=C(O)CCc1ccc(-c2cccs2)n1-c1ccc(C(=O)O)cc1	?	8.0%	-29.0%	-38.9%	-29.3%	?
O=C(NCCc1csc(-c2ccc(C(F)(F)F)cc2)n1)c1ccc(F)c(F)c1	10.6%	20.2%[57 µM]	·	-5.8%	7.3%	·
CCOC1=C2[C@H](c3ccc(CC)cc3)N(S(=O)(=O)c3ccc(C)cc3)C[C@H]2C(C#N)(C#N)C(C#N)(C#N)C1	·	·	·	·	·	16.8µM*
COc1cccc(-c2nnc3sc(-c4ccccn4)nn23)c1	6.2%[11.4 µM]	?	0.2%	·	-13.5%	26.7µM*
Cc1ccc(S(=O)(=O)N2CCOCC2)cc1C(=O)Nc1ccc(N2CCCCCC2)cc1	22.4µM*	?	?	39.8µM*	-6.3%	-7.7%
Cc1cccc(NC(=O)N2CCCC2C(=O)Nc2ccccc2)c1 (stereo unspecified)	-12.0%	36.2%	1.9%	2.4%	15.5%	-5.3%
CCOC(=O)C1CCN(C(=O)CC(NS(=O)(=O)c2ccc(OC)cc2)C(C)C)CC1 (stereo unspecified)	15.8µM*	-8.2%	5.0%	13.5%	?	3.77µM*
O=C(OC(C(=O)NCc1cccs1)c1ccccn1)c1cccs1 (stereo unspecified)	-11.3%	13.1%	·	56.2µM*	-12.0%	-1.7%
Cc1cccc(C(=O)OCC(=O)N2CC(=O)Nc3ccccc32)c1C	-14.4%	17.8%	-2.8%	·	-6.1%	-12.6%
COc1ccc(NC(=O)C(C/C=C(/C)Cl)C(C)=O)cc1 (stereo unspecified)	-22.9%[11.4 µM]	?	9.6%	7.3%	1.8%	3.77µM*
N#C/C(=N\Nc1cc(Cl)cc(Cl)c1)c1nnc2n1CCCCC2	?	1.6%	-6.4%	?	11.0%	-22.3%
COC(=O)c1ccc(NC(=O)Cn2c(-c3nonc3N)nc3ccccc32)cc1	-11.0%	41.2%	-5.8%	-10.4%	-9.3%	-14.5%
CC1=NOC(=O)/C1=C/c1ccc(O)cc1	15.8µM*	41.3%	1.5%	50.1µM*	?	9.47µM*
O=[N+]([O-])c1ccc(S(=O)(=O)c2ccccc2)nc1	-19.0%	24.1%	·	13.0%	39.8µM*	5.32µM*
COC(=O)[C@@]1(Cc2ccc(F)cc2)[C@H]2c3cc(C(=O)N4CCCC4)n(CCc4ccc(OC)c(Br)c4)c3C[C@H]2CN1C(=O)c1ccccc1	·	·	·	·	·	-5.8%
Cn1ccnc1Sc1ccc(C=O)cc1[N+](=O)[O-]	?	-2.3%	·	-3.4%	9.3%	?
O=C(NCCCn1ccnc1)C(=O)NCC(c1cccnc1)N1CCN(c2ccccc2)CC1 (stereo unspecified)	56.2µM*	10.8%	-10.6%	50.1µM*	-1.9%	-15.7%
SMILES	JMJD2A Tudor inh	HP1b binding inh	L3MBTL1 inh	BAZ2B block	VDR inh	PLK1 PBD block
OC(CN1CCCC1)Cn1ccc2ccccc21 (stereo unspecified)	20µM*	23.3%	·	50.1µM*	-1.7%	-4.4%
CCOc1ccc(Cl)cc1S(=O)(=O)n1nnc2ccccc21	-13.7%[11.4 µM]	6.9%	·	?	-5.5%	26.7µM*
CN1CCN(CC(=O)Nc2cccc(S(=O)(=O)N(C)c3ccccc3)c2)CC1	-4.2%	46.7%	-0.3%	8.9%	-17.8%	-0.5%
Oc1ccc2ccccc2c1/C=N/Nc1ccccc1	50.1µM*	-56.7%	?	-34.7%	-11.8%	?
Nc1ccccc1C(=O)NNc1ncc(C(F)(F)F)cc1Cl	-18.5%	40.5%	-5.7%	50.1µM*	8.0%	-2.8%
NS(=O)(=O)c1ccc(-c2ccc(C=O)o2)cc1	-8.3%[11.4 µM]	51.1%	20.2%	-2.9%	-2.2%	-4.3%
